According to PubChem BioAssay (Tox21):
Inconclusive results are not listed. Where a call stands in place of a potency, no number is given. Active and inactive are the calls of the source. Calls come from the whole dose curve; as a rule, active = well fitted curve in the direction sought with a large enough effect in the repeat runs; inconclusive = weak or mixed curves; inactive = no such curve, though single readings can be large; an effect the other way counts as inactive or inconclusive.

Assay: A CellTox Green Cytotoxicity Assay to monitor cytotoxicity in HepG2 cells - 40 hour (AID 1224879); note: nearly all actives have a fitted effect of over 40% in size
Conditions: CellTox Green fluorescence; series mostly up to 76.8 µM
How it was run: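 HepG2 cells, 600/well, preincubated 5 h with CellTox Green dye, then exposed to Tox21 compounds in DMSO at 37 C for up to 40 h. Dead-cell DNA fluorescence read at the indicated time point.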

SMILES | Potency
FC(F)(F)c1ccc(Cl)cc1 | inactive
C/C=C/c1ccc2c(c1)OCO2 | inactive
COS(=O)(=O)OC | inactive
Cc1ccc(N=C=O)cc1N=C=O | inactive
O=C(O)c1cc(Oc2ccc(C(F)(F)F)cc2Cl)ccc1[N+](=O)[O-] | inactive
Nc1ccc(N)cc1 | inactive
CNC(=O)Oc1cccc2ccccc12 | inactive
C[C@H]1C(=O)O[C@@H]2CCN3CC=C(COC(=O)[C@](C)(O)[C@]1(C)O)[C@H]23 | inactive
Nc1cccc(Cl)c1 | inactive
COc1cc(-c2ccc(N)c(OC)c2)ccc1N | inactive

Assay: qHTS RealTime-Glo MT Cell Viability Assay in HEK293 cells - 0 hour (AID 1224880); note: top concentration of the series differs between compounds; nearly all actives have a fitted effect of over 45% in size
Conditions: RealTime-Glo luminescence; series mostly up to 76.8 µM
How it was run: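 600 cells/well were plated with the nonlytic NanoLuc/prosubstrate reagent, pre-incubated 5 h, then given 23 nL of compound in DMSO. Incubation at 37 C for 40 h, with luminescence from viable-cell-reduced substrate read repeatedly from 0 h.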

SMILES | outcome
CCSC(=O)N1CCCCCC1 | inactive
Sc1ccccc1 | inactive
Nc1cccc(Cl)c1 | inactive
COc1cc(-c2ccc(N)c(OC)c2)ccc1N | inactive
